12-LOX inh = Primary qHTS assay for inhibitors of human arachidonate 12S-lipoxygenase (ALOX12): Round 2 | AID 1671190, 2021 | Potency, µM (top dose mostly 108 µM), most hits filed as inhibitors | purified 12hLO, xylenol orange hydroperoxide absorbance | hit rate 1.1% among 580,000 | Polyunsaturated fatty acid lipoxygenase ALOX12 (Homo sapiens), P18054
Target sequence (P18054 whole entry, looked up): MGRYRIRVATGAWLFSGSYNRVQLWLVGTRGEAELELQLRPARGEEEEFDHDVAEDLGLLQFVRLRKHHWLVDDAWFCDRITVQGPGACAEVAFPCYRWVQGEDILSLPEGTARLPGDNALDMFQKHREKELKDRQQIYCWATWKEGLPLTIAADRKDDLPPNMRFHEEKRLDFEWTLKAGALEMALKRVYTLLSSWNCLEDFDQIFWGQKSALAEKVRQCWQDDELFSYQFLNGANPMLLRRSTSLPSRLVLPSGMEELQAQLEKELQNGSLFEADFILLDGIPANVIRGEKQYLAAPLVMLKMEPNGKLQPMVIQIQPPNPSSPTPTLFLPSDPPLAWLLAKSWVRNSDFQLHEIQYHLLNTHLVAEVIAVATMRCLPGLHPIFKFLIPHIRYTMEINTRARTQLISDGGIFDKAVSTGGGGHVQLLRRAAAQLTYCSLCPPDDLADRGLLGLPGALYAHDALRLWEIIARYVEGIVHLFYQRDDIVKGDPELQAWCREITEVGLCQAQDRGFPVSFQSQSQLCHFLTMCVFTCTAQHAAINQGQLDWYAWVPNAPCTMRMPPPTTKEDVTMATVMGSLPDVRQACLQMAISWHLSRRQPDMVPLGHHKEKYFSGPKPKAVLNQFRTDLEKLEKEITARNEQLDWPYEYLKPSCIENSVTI
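Purified human 12hLO at 150 nM in 25 mM Hepes, 0.01% Triton X-100, pH 7.0, preincubated 15 min at room temperature with compound. Reaction started with 40 uM arachidonic acid, 30 min at room temperature. Hydroperoxide measured by Fe-xylenol orange, 573/405 nm absorbance ratio.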
Gal4-VP16 FLuc = VP16 counterscreen qHTS for inhibitors of ROR gamma transcriptional activity; Drosophila S2 Gal4-VP16 UAS-luciferase, luminescence, 20 h; Potency, µM (titrated, usually from 53.6 µM), actives largely listed as inhibitors; hit rate 3.5% among 310,000; AID 2546, 2010;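 note: Gal4-VP16 expression switched on by copper sulfate through the metallothionein promoter; nearly all actives have a fitted effect of over 50% in size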
ELG1 DNA repair = qHTS screen for small molecules that inhibit ELG1-dependent DNA repair in human embryonic kidney (HEK293T) cells expressing luciferase-tagged ELG1; HEK293T ELG1-luciferase reporter, luminescence, 16 h; DNA damage induced by 5-fluorouridine; Potency, µM (top dose mostly 46.1 µM), most hits filed as inhibitors; hit rate 2.3% among 330,000; AID 504467, 2011; note: nearly all actives have a fitted effect of over 55% in size
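Reporter activity after DNA damage by 5-fluorouridine is monitored. Compound-treated cells incubate 16 hr at 37 °C, then ONE-Glo is added for 30 min before luminescence reading.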
RORg inh = qHTS for inhibitors of ROR gamma transcriptional activity; Nuclear receptor ROR-gamma (Mus musculus), P51450; Drosophila S2 Gal4-RORgamma UAS-luciferase reporter, 20 h; Potency, µM (top dose mostly 53.6 µM), most hits filed as inhibitors; hit rate 5.4% among 310,000; AID 2551, 2010; note: nearly all actives have a fitted effect of over 60% in size
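ROR gamma transcriptional activity was tracked as Gal4-UAS luciferase output in stably transfected Drosophila Schneider cells, with compound added 1 hr before 700 uM copper sulfate induction and a 20 hr ambient-temperature incubation.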
DT40 TDP1 no CPT = qHTS for Inhibitors of human tyrosyl-DNA phosphodiesterase 1 (TDP1): qHTS in cells in absence of CPT; DT40 Tdp1-/- hTDP1 cells, no CPT, ATP luminescence, 48 h; Potency, µM (series often up to 46.2 µM), actives largely listed as inhibitors; hit rate 15% among 420,000; note: nearly all actives have a fitted effect of over 55% in size
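Growth of hTDP1-complemented DT40 Tdp1-knockout cells is measured by ATP luminescence after at least 48 hr compound exposure at 37 °C, with DMSO substituting for the 20 nM CPT used in the parallel screen.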
TDP1 cell CPT = qHTS for Inhibitors of human tyrosyl-DNA phosphodiesterase 1 (TDP1): qHTS in cells in presence of CPT | chicken DT40 Tdp1-/-;hTDP1 cells + 20 nM CPT, ATP luminescence, 48 h | Potency, µM (titrated, usually from 46.2 µM), usual class: inhibitors | hit rate 12% among 420,000 | AID 686979, 2013; note: nearly all actives have a fitted effect of over 55% in size
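Cell growth measured by CellTiter-Glo luminescence after a minimum 48 h, 37 C compound exposure with 20 nM CPT in Tdp1-knockout DT40 cells stably expressing hTDP1, seeded 400/well; qHTS titration format.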
Numbers stand for hits; - = inactive; ? = inconclusive; . = not tested or not shown; ! = a repeat was not active; [ ] = another dose, or the depositor's remark. A selection: hits, their analogues and other compounds. The true share with any hit is near 15%. Calls come from the whole dose curve; as a rule, active = well fitted curve in the direction sought with a large enough effect; inconclusive = small, poorly fitted or top-dose-only effect, or another doubt; inactive = no such curve, though single readings can be large; an effect the other way counts as inactive or inconclusive.

SMILES | 12-LOX inh | Gal4-VP16 FLuc | ELG1 DNA repair | RORg inh | DT40 TDP1 no CPT | TDP1 cell CPT
CCOC(=O)c1c(C)n(COCCO)c2ccc(O)cc12 | - | - | - | -[10 µM] | - | -
CC(C)CCNC(=O)Cn1c(=O)oc2cc(S(=O)(=O)N3CCc4ccccc43)ccc21 | - | - | ? | - | ? | ?
CC(C)c1ccc(OCC(=O)Nc2cc(-c3nc4ncccc4o3)ccc2Cl)cc1 | - | . | . | . | 6.5µM | ?
CCNCCc1ccccc1 | - | . | . | . | . | .
CC(C)c1ccc(NC(=O)c2ccc3c(c2)CCN3S(=O)(=O)c2ccccc2)cc1 | - | . | . | . | 5.8µM | 4.6µM
Cn1cc(CN2CCN(C(=O)Cc3ccsc3)CC2)ccc1=O | - | . | . | . | . | .
CCCOc1cccc(CCN)c1 | - | . | . | . | . | .
COc1ccc([C@H]2C[C@@H](O)[C@@H](O)[C@@H]2NCC2CCCC2)cc1 | - | . | . | . | . | .
Cc1nnc(NC(=O)c2cccn(Cc3ccccc3)c2=O)s1 | - | . | . | . | - | -
C[C@@H]1CN([C@H](C)CO)C(=O)c2c(c3ccccc3n2C)-c2ccccc2CO[C@@H]1CN(C)Cc1ccc(O)cc1 | - | . | . | . | 14.6µM | 20.6µM
C#C[C@H]1CN2CC[C@H]1C[C@@H]2CNC(=O)c1ccc(C(F)(F)F)cc1 | - | . | . | . | . | .
O=S(=O)(NC[C@H]1C[C@@H]2CCN1C[C@@H]2CN1CCc2ccccc21)c1ccccc1 | - | . | . | . | . | .
COc1cc2c(cc1OCC1CCCC1)N(C(=O)CC(C)C)CC21CCN(CC(=O)O)CC1 | - | . | . | . | . | .
Cc1ccc(OCC(=O)N2CCN(CCc3ccncc3)CC2)cc1 | ? | . | . | . | - | -
Cc1[nH]n(-c2ccccc2)c(=O)c1C(c1ccc([N+](=O)[O-])cc1)c1c(C)[nH]n(-c2ccccc2)c1=O | . | - | - | - | ? | 16µM
CC(C)NC1CNC1 | - | . | . | . | . | .
CN(C)c1ccc(P(=S)(N(C)C)N(C)C)cc1 | - | - | - | ? | ? | ?
CCOC(=O)C1(c2ccccc2)CCN(CCC(=O)Nc2ccccc2OC)CC1 | - | - | ? | - | 12µM | 21µM
O=C(Cc1cccs1)N1Cc2ccccc2-n2nncc2C1 | 39.8µM | . | . | . | ? | -
COC(=O)c1c(C)n(Cc2ccc3c(c2)OCO3)c2ccc(O)cc12 | 12.6µM | ? | ? | ? | - | ?
COC(=O)C1=C(c2ccc(-c3ccccc3)c(F)c2)C[C@@H]2CC[C@H]1N2C(=O)NC1CC1 | - | . | - | . | 9.2µM | 4.11µM
Cc1ccc(-n2nc3c(=O)n(CC(=O)Nc4ccccc4F)nc(C)c3c2C)c(C)c1 | ? | . | . | . | 18.4µM | ?
CCOC(=O)[C@]12Cc3cc(Cl)ccc3[C@H]1N(C(C)C)C(=O)c1ccccc12 | ? | . | . | . | 3.26µM | 2.59µM
CC(C)Oc1ccc(C(=O)N2CCC3(CC2)c2nccn2-c2ccccc2CN3C)cc1 | - | . | . | . | . | .
COc1cc2c(c(OC)c1OC)-c1ccc(O)cc1[C@@H](NC(C)=O)CC2 | - | . | ? | . | 0.164µM | 0.231µM
SMILES | 12-LOX inh | Gal4-VP16 FLuc | ELG1 DNA repair | RORg inh | DT40 TDP1 no CPT | TDP1 cell CPT
Cc1cccc(CCN)c1 | - | . | . | . | . | .
CCn1c(=O)oc2cc(NC(=O)CCl)ccc21 | - | ? | ? | 11µM | 15µM | 12µM
ClC1=C(Cl)C(Cl)=C(Cl)C1=C/C=C/c1ccccc1 | ? | - | ? | - | 3.26µM | 5.17µM
Cc1oc(-c2cccc(Cl)c2)nc1CN1CCC(C(=O)NC(C)c2ccccc2)CC1 (stereo unspecified) | ? | . | . | . | 4.6µM | 4.1µM
CCC(=NC(C)c1ccccc1)c1c(O)[nH]c(=O)[nH]c1=O (stereo unspecified) | - | - | ? | - | - | -
O=C(CCCN1CCC(n2c(=O)[nH]c3ccccc32)CC1)c1ccc(F)cc1 | - | - | - | -[2.98 µM] | ? | ?
CCCCCn1c(=O)c(C(=O)Nc2cccc(C)n2)c(O)c2ccccc21 | - | - | - | -[1.91 µM] | ? | -
CCOC(=O)[C@]12Cc3cc(Cl)ccc3[C@H]1N(CC(=O)OC)C(=O)c1ccccc12 | . | . | . | . | 4.11µM | 9.2µM
CN[C@H]1C[C@H]2O[C@@](C)([C@H]1OC)n1c3ccccc3c3c4c(c5c6ccccc6n2c5c31)C(=O)NC4 | . | 6.31µM | 0.517µM | ? | . | .
N#Cc1cccc(NC(=O)NC[C@H]2C[C@@H]3CCN2C[C@@H]3CN2CCOCC2)c1 | - | . | . | . | . | .
c1ccc2c(CN3CCNCC3)cccc2c1 | - | . | . | . | . | .
C#C[C@H]1CN2CC[C@H]1C[C@@H]2CNC(=O)CCCC(=O)O | - | . | . | . | . | .
CCCCCc1nc2ccccc2c(=O)n1-c1ccc(C)cc1 | - | . | . | . | ? | -
CCOc1ccc(CN2C(=O)c3ccccc3Sc3ccc(C(=O)N4CCC5(CC4)OCCO5)cc32)cc1 | - | . | . | . | ? | 18.4µM
COc1ccc(OC)c(N2C(=O)NC(=O)/C(=C\c3ccc([N+](=O)[O-])s3)C2=O)c1 | ? | ? | - | 6.31µM | ? | 16.4µM
COc1ccc(S(=O)(=O)NC[C@H]2C[C@@H]3CCN2C[C@@H]3CN2CCC(Cc3ccccc3)CC2)cc1 | 20µM | . | . | . | . | .
N#CC(C#N)=Cc1ccc(O)c(O)c1 | 25µM! | 14µM! | - | 16µM | 19µM! | 21µM!
CCCn1c2ccccc2c2nnc(SCC(=O)Nc3cccc(C(C)=O)c3)nc21 | - | . | . | . | 14.6µM | ?
CC1CCC(C(C)C)C(OP(=O)(c2ccc(N(C)C)cc2)C(O)c2cccnc2)C1 (stereo unspecified) | . | - | - | ? | . | .
C#CCN(C)C[C@H]1CN2CC[C@H]1C[C@@H]2CNC(=O)c1ccc(C(F)(F)F)cc1 | - | . | . | . | . | .
CCCCCC[N+](=O)[O-] | ? | - | - | - | - | -
O=C1NC(=O)N(c2ccccc2)C(=O)/C1=C\c1ccc([N+](=O)[O-])s1 | - | - | - | - | 8.2µM | 20.6µM
CC1=C(C(=O)O)N2C(=O)C(NC(=O)CCCC(=O)O)C2SC1 (stereo unspecified) | 28.2µM | - | - | - | - | -
